Assay results reported in PubChem BioAssay (NCI).
Where “and” joins values, the source holds several entries; their conditions need not be identical. Equal entries are not always repeated. The panel holds about 83,000 compounds, 20% with a hit somewhere; the sample as a whole holds those more often.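 Method: cells in 96-well plates; compound added at one concentration; 48 h incubation; percent growth measured; values under 10 scored active.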 Calls of active or inactive are those of the source.

The compounds below were run on UO-31 renal (assay: NCI-60 one-dose screen, 48 h (100 = growth as untreated, 0 = no growth, -100 = all killed)). Conditions: 1 µM.
Protocol: Growth inhibition of the UO-31 human tumor cell line is measured as a screen for anti-cancer activity. Cells are grown in 96 well plates and exposed to the test compound for 48 hours. Compounds are tested at a single concentration, which is 10^-5 M for most compounds. The reported endpoint is percent growth (GI% or GIPRCNT), where numbers from 0 - 100% represent growth inhibition, and numbers from -100% - 0 represent cell death. For example, a value of 40 represents 60% growth inhibition. A value of 0 means no net growth occurred over the course of the experiment. A value of -40 indicates 40% of cells at the beginning of the experiment died by the end of the experiment. A value of -100 means all cells are dead at the end of the experiment.
NCI-60 Human Tumor Cell Lines Screen was performed using the standard one-dose NCI protocol, which is described in more detail at https://dtp.cancer.gov/discovery_development/nci-60/default.htm.
Compounds with GIPRCNT values below 10 were considered active. Activity score was based on GIPRCNT using the following formula: […]
Score is 0 for GIPRCNT values of 100 or above, 50 for GIPRCNT values of 0, and 100 for GIPRCNT values of -100.
With `CC/C(=C(\c1ccc(O)cc1)c1ccc(OCCN(C)C(=O)CCOCCNC(=O)c2ccc3c(c2)CN([C@@H]2CCC(=O)NC2=O)C3=O)cc1)c1ccccc1` the growth was 91.9% (inactive).

Same assay, conditions: 10 µM
`CC/C(=C(\c1ccc(O)cc1)c1ccc(OCCN(C)C(=O)CCOCCNC(=O)c2ccc3c(c2)CN([C@@H]2CCC(=O)NC2=O)C3=O)cc1)c1ccccc1` was tested, and the growth was 89.9% (inactive).

Same assay, conditions: 10 µM unless noted
For `Cc1ccc(C(C(=O)NC2CCCCC2)N(Cc2ccccc2Cl)C(=O)c2ccc(CN3CCOCC3)o2)o1` (stereo not given), the growth was 71.1% (inactive).
With `CC(=O)C[n+]1cccc2c3ccccc3ccc21` the growth was 83% (inactive).
For `O=C(CSc1nc2sc3c(c2c(=O)n1-c1ccc(Cl)cc1)CCCC3)NNC(=O)c1ccc(F)cc1`, the growth was 56% (inactive).
In the case of `S=C(Nc1ccccc1)Nc1ccc(OCc2nc3ccc(Cl)cc3[nH]2)cc1`, the growth is reported as 70.3% (inactive).
In the case of `Cn1cc(-c2cc(N)n3nc(-c4c[nH]c5ccc(F)cc45)cc3n2)c2cc(Br)cnc21`, the growth is reported as 47.3% (inactive).
With `COC(=O)c1cc(C(=O)CBr)n2c1ccc1c3ccccc3ccc12` the growth was 24.3% (inactive).
For `CC(C)(C)c1ccc(OCc2nc3ccccc3n2-c2cccc(N)c2)cc1`, the growth was 43.4% (inactive) and 83.6% (inactive).
With `CCN1C(=O)N(CC)C2NNC(Sc3c(C(=O)O)c4ccccc4n(CCC(C)C)c3=O)=NC21` (stereo not given) the growth was 28.1% (inactive).
With `C#CCCCNCCNc1ccnc2cc(Cl)ccc12` the growth was 60.8% (inactive).
For `COc1ccccc1NC(=O)N/N=C/c1c[nH]c2ccccc12`, the growth was 39.1% (inactive).
In the case of `S=C(Nc1ccc(OCc2nc3ccc(Cl)cc3[nH]2)cc1)NC1CCCCC1`, the growth is reported as -7.63% (active).
For `CN(C(=O)CN1C(=O)/C(=C/c2ccco2)SC1=S)C1CCS(=O)(=O)C1` (stereo not given), the growth was 87.8% (inactive).
In the case of `Cc1cc(C)c2[nH]c(=O)c(C(c3nnnn3Cc3ccc4c(c3)OCO4)N3CCN(C)CC3)cc2c1` (stereo not given), the growth is reported as 103% (inactive).
`Cc1oc(-c2ccccc2)nc1CN[C@@H]1C[C@@H]2C[C@H]([C@H]1C)C2(C)C` was tested, and the growth was 23.9% (inactive).
With `Cn1cc(-c2cc(N)n3nc(-c4c[nH]c5ccccc45)cc3n2)c2cc(F)ccc21` the growth was 59.7% (inactive).
With `N#Cc1c(-c2ccc(F)cc2)nc(SCc2ccc(F)cc2)nc1N1CCNCC1` the growth was 8.26% (active).
In the case of `COc1ccc(C(=O)C[n+]2cccc3c4ccccc4ccc32)cc1`, the growth is reported as 56.5% (inactive).
With `FC(F)(F)CN1CCN(CCn2c(C(F)(F)F)cc3c(Cl)ncnc32)CC1` the growth was -95.1% (active).
`Nc1cc(-c2c[nH]c3ccc(Cl)cc23)nc2cc(-c3c[nH]c4ccccc34)nn12` was tested, and the growth was -4.79% (active).
With `O=C(CSc1nnc(-c2ccc(-c3nc4ccc(Cl)cc4[nH]3)cc2)o1)Nc1ccccc1` the growth was 60.6% (inactive).
In the case of `COc1ccc(-c2cc(C(=O)Oc3ccc(C=O)cc3OC)nn2-c2ccc(S(C)(=O)=O)cc2)cc1`, the growth is reported as 78.2% (inactive).
`COc1cc(C2CC(c3ccc(Cl)cc3)=Nc3c(N)nc(N)nc3N2)ccc1Oc1nc(Nc2ccc(F)cc2)nc(N(C)C)n1` (stereo not given) was tested, and the growth was 34.6% (inactive).
With `C[C@@H](Nc1c(C#N)cnc2ccc(-c3cnc4[nH]ncc4c3)cc12)c1ccccc1` the growth was 8.19% (active).
With `CS(=O)(=O)c1ccc(-n2nc(C(=O)NCc3ccccc3)cc2-c2ccc(Cl)cc2)cc1` the growth was 56.5% (inactive).
In the case of `O=C(N/N=C/c1ccsc1)c1[nH]c2ccc(Br)cc2c1-c1ccccc1`, the growth is reported as -49.4% (active).
With `O=C(Nc1ccc(Cl)c(C(F)(F)F)c1)N1CCN(c2cc(-c3cn(-c4ccccc4)nc3-c3cccc(O)c3)ccn2)CC1` the growth was 5.37% (active).
With `COc1ccc(OC)c(Cn2cc(C#N)c(N)c2C(=O)c2ccc(Br)cc2)c1` the growth was 34.6% (inactive).
For `COC(=O)c1c(C(=O)OC)c2c3ccccc3c3ccccc3n2c1C(=O)C(F)(F)F`, the growth was 65.9% (inactive).
In the case of `COc1ccc2c(c1)C(=O)N(C)C2C1c2c(cc3c(c2OC)OCO3)CCN1C` (stereo not given), the growth is reported as 49.4% (inactive).
For `COC(=O)c1cc(C(C)=O)n2c3ccccc3c3ccccc3c12`, the growth was 38% (inactive).
With `COc1ccc(N=Nc2c(N)nn3c(N)c(C#N)c(-c4ccc(C)cc4)nc23)cc1` the growth was 61.1% (inactive).
`Nc1nnc(-c2cncc(Br)c2)c(-c2c[nH]c3ccc(Br)cc23)n1` was tested, and the growth was 34.8% (inactive).
`CCCSc1nnc(-c2sc3nc4ccccc4n3c2C)o1` was tested, and the growth was 82.3% (inactive).
With `O=c1c(-c2nc(-c3ccccc3)c(-c3ccccc3)[nH]2)coc2ccc(F)cc12` the growth was 40.4% (inactive).
In the case of `COc1cc2cc(C(=O)N3C[C@@H](CCl)c4c3cc(OC(=O)N(C)CCSSCCN3CCOCC3)c3ccccc43)[nH]c2c(OC)c1OC`, the growth is reported as -28.2% (active).
In the case of `COc1cc(CNC(=O)C[C@H](C)CCC=C(C)C)ccc1OCc1cn(-c2ccccc2Cl)nn1`, the growth is reported as 30.3% (inactive).
With `CCOc1ccccc1NC(=O)N/C(N)=N/c1nc2ccccc2s1` the growth was 44.6% (inactive).
`Cc1cc(C2(c3cc(C)c(OCC(O)CNc4c(C)n(C)n(-c5ccccc5)c4=O)cc3C(C)C)OC(=O)c3ccccc32)c(C(C)C)cc1OCC(O)CNc1c(C)n(C)n(-c2ccccc2)c1=O` (stereo not given) was tested, and the growth was 19.1% (inactive).
